MCF10A rerep – A quantitative high throughput screen for small molecules that induce DNA re-replication in MCF 10a normal breast cells | Potency, µM (top dose mostly 46.1 µM), for inactives: at the top dose activity, positive = re-replication, hits mostly activators | MCF 10A DNA re-replication, Hoechst nuclear intensity, 48 h | actives 2.9% (n = 350,000); note: % of control where 0% means no effect; nearly all actives have a fitted effect of over 50% in size
KB-V1 MDR tox – qHTS assay for MDR1-selective chemotherapeutics: Primary screen using the drug-selected MDR subline cells KB-V1; Potency, µM (top dose mostly 46.1 µM), most hits filed as cytotoxic; actives 3.4% (n = 400,000); KB-V1 MDR cells viability, CellTiter-Glo, 72 h; note: % is set by controls: 0 for no effect and ±100 for the full control effect; nearly all actives have a fitted effect of over 60% in size
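Cells of the MDR subline KB-V1 are plated, dosed with compound at multiple concentrations, and incubated 72 h at 37 degrees C; CellTiter-Glo is then added and luminescence read after 10 min.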
KB-3-1 cytotox – qHTS assay for MDR1-selective chemotherapeutics: Primary screen using the parental adenocarcinoma cell KB-3-1; Potency, µM (doses to about 46.1 µM), usual class: cytotoxic; actives 1.4% (n = 400,000); KB-3-1 viability, CellTiter-Glo ATP luminescence, 72 h; AID 1347075, 2019; note: % is set by controls: 0 for no effect and ±100 for the full control effect; nearly all actives have a fitted effect of over 60% in size
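72 h, 37 °C compound treatment of KB-3-1 parental cells; CellTiter-Glo added, 10 min, luminescence read. Data corrected against DMSO-only plates and normalized before curve fitting.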
SW480 rerep – A quantitative high throughput screen for small molecules that induce DNA re-replication in SW480 colon adenocarcinoma cells; SW480 DNA re-replication, Hoechst DNA content imaging, 48 h; Potency, µM (highest dose often 46.1 µM), without a hit: at the highest dose re-replication activation, most hits filed as activators; actives 1.8% (n = 340,000); note: % of control where 0% means no effect; nearly all actives have a fitted effect of over 55% in size
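DNA re-replication was detected as more nuclei of elevated Hoechst intensity after 48 hr exposure to compound (23 nL pinned per well of 250 cells).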
PTAP TSG101 blk – qHTS Assay for Iinhibitors of HIV-1 Budding by Blocking the Interaction of PTAP/TSG101 | Fluorescence polarization, FITC-PTAP peptide / Tsg101 binding | Potency, µM (titrated, usually from 115 µM), for inactives: at the highest dose activity change, negative = inhibition, most hits filed as inhibitors | 340,000 tested, under 10 active | AID 493005, 2010; active = well fitted inhibition curve with a large enough effect in the main read-out, with a control signal flat, not every such curve was filed as active; inconclusive = small, poorly fitted or top-dose-only effect, or effect the other way, or a change in a side signal; inactive = no such curve, though single readings can be large or run the other way; note: % of control where 0% means no effect
Target sequence (Q99816 whole entry, looked up): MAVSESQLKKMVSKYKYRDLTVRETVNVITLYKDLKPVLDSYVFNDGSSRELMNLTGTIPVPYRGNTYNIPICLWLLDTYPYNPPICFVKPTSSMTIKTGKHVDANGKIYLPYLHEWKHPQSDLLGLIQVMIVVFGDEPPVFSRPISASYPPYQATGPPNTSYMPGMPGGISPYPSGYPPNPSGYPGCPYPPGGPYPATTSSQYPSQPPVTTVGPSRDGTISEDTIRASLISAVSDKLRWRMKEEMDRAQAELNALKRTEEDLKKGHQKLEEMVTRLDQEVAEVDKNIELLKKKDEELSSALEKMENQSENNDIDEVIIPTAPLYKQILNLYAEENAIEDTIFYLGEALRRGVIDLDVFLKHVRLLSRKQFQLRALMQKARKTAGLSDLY
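Steps: Tsg101 binding domain dispensed (10 uM final), compounds pinned in DMSO, FITC-labeled PTAP-motif peptide added (50 nM final); after 20 min binding at room temperature, polarization measured.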
RGS4 inh – Inhibitors of Regulator of G Protein Signaling (RGS) 4: qHTS; Regulator of G-protein signaling 4 (Homo sapiens), P49798; Transcreener GDP fluorescence polarization, RGS4-accelerated GTP hydrolysis; Potency, µM (series often up to 114 µM), for the others: top-dose activity change, negative = inhibition, usual class: inhibitors; actives 0.039% (n = 390,000); note: % is set by controls: 0 for no effect and ±100 for the full control effect; nearly all actives have a fitted effect of over 75% in size
Target sequence (P49798 whole entry, looked up): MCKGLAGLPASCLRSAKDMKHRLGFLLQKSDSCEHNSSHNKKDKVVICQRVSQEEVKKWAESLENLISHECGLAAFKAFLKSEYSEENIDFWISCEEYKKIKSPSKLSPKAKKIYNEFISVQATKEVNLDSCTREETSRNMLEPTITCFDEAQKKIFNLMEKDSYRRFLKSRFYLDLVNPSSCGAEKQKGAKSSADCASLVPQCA
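MLSMR compounds (23 nl, pin-transferred) preincubated 10 min at room temperature with a 500nM (2x) first reagent, then RGS4 at 900nM (2x) plus Transcreener GDP mix added; fluorescence polarization (620/688 nm) read before and after 90 min at 30 °C.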
The depositor's hits bear a star; i = inactive; ? = inconclusive; . = no result shown. This is a sample that favours compounds with a hit; in the whole collection about 6.6% have one here. Unless noted, calls come from the whole dose curve; as a rule, active = well fitted curve in the direction sought with a large enough effect; inconclusive = small, poorly fitted or top-dose-only effect, or another doubt; inactive = no such curve, though single readings can be large; an effect the other way counts as inactive or inconclusive. Potency is the fitted concentration of half-maximal effect.

SMILES | MCF10A rerep | KB-V1 MDR tox | KB-3-1 cytotox | SW480 rerep | PTAP TSG101 blk | RGS4 inh
CCOCCCNC(=O)c1cc2c(=O)n3cccc(C)c3nc2n1C | ? | i | ? | 0.65µM* | 0% | -2%
COc1ccccc1-c1cc(C(F)(F)F)nc(S(=O)(=O)CCCC(=O)Nc2cccnc2Cl)n1 | ? | i | i | ? | -3% | -32%
CCOc1ccccc1NS(=O)(=O)c1ccc(OC)c(OC)c1 | 16% | 26µM* | i | -24% | -4% | -14%
c1ccc(C[n+]2csc3ccccc32)cc1 | 23µM* | i | i | ? | 1% | ?
CC(C)c1noc2ncc(C(=O)c3cc(Cl)cc(Cl)c3O)cc12 | ? | 16µM* | ? | ? | 2% | -8%
CCOc1ccc(C(C)=O)cc1N1C(=O)C2C3C=CC(C3=C(C)C)C2C1=O (stereo unspecified) | -10% | 16µM* | i | -9% | -2% | -27%
CN1CCN(C(=O)c2ccc(CSc3ccc(Cl)cc3)cc2)CC1 | 1% | 7.3µM* | ? | 15% | 1% | 2%
CNC(C)C#Cc1c(-c2cc(OC)c(OC)c(OC)c2)noc1C (stereo unspecified) | -7% | ? | i | 10% | . | -19%
O=C(CCC(=O)Nc1ccc(Br)cc1)N/N=C/c1ccccc1O | 16% | ? | ? | ? | -4% | 6%
COc1ccccc1-c1cn[nH]c1-c1ccc(OCc2ccccc2F)cc1O | 7.3µM* | i | i | ? | 0% | 1%
Cc1ccccc1C(=O)Nc1cc(S(=O)(=O)N2CCCCC2)ccc1N1CCN(C)CC1 | -13% | ? | ? | 13% | -4% | -18%
Cc1ccc2nc(-c3ccc(NC(=S)NC(=O)C(C)C)cc3)sc2c1 | 2% | i | i | 3% | 0% | -28%
Cc1cccc(NC(=O)CCCc2ccccc2)c1 | 0% | i | i | -8% | -2% | -13%
COc1ccc(S(=O)(=O)NCCS(=O)(=O)N2CCN(c3ccccc3)CC2)cc1C | . | i | i | . | . | -8%
O=C(COc1nsnc1N1CCOCC1)N/N=C/c1ccccc1O | ? | ? | i | 18µM* | -3% | 9%
Cc1ccc(Cl)cc1NS(=O)(=O)c1ccc2oc(=O)c3ncn(C)c3c2c1 | . | . | . | . | . | -11%
CC(C)c1ccc(NC(=O)C2CCCN(S(=O)(=O)c3ccc(Br)s3)C2)cc1 (stereo unspecified) | . | i | i | . | . | -1%
COc1ccc(CCNC(=O)CSCc2ccc(Cl)cc2)cc1OC | 6% | 6.5µM* | i | -1% | 1% | 3%
COc1ccc(Cc2[nH]n3c(=O)cc(C(C)C)nc3c2-c2ccccc2)cc1 | 2.6µM* | i | 10µM* | 10µM* | 1% | 3%
COc1ccc(S(=O)(=O)Nc2ccccc2C(F)(F)F)cc1 | -1% | i | i | 10% | -3% | -11%
Clc1ccc(COc2cccc(CNCc3ccncc3)c2)cc1 | 15% | 6.5µM* | ? | -4% | 0% | -26%
O=S(=O)(NCC(c1cccs1)S(=O)(=O)c1ccccc1)c1ccccc1 (stereo unspecified) | . | . | . | . | . | -7%
O=C1CNC(=S)N1Cc1ccc(F)cc1 | 1% | i | i | -33% | 0% | -7%
COc1ccccc1N1CCN(C(=O)CCNC(=O)Cn2ccc3ccccc3c2=O)CC1 | 8% | i | i | -2% | -6% | -2%
COc1ccc(-c2nc(C)c(CCNS(=O)(=O)c3cc(Cl)ccc3Cl)s2)cc1 | . | 21µM* | 15µM* | . | . | -19%
SMILES | MCF10A rerep | KB-V1 MDR tox | KB-3-1 cytotox | SW480 rerep | PTAP TSG101 blk | RGS4 inh
Cc1cc(=O)[nH]c(SCc2cccc(Br)c2)n1 | 15% | ? | i | -2% | -2% | -27%
CCOc1ccc(-c2cnc(NCc3ccc(OC)cc3OC)n2C)cc1 | . | i | i | . | . | 11%
CCOc1ccccc1C(=O)Nc1ccc(S(=O)(=O)Nc2onc(C)c2C)cc1 | . | i | i | . | . | -9%
Cc1cccc(NC(=O)COC(=O)c2cc3ccccc3oc2=O)c1 | 0.65µM* | i | i | 21µM* | 2% | -19%
COc1ccc(N2CCN(C(=O)c3ccc(OCc4c(C)noc4C)c(OC)c3)CC2)cc1 | 0% | 12µM* | i | 0% | -4% | -40%
O=C(OCc1nc2ccc(Cl)cc2n1CCO)c1ccccc1C(=O)c1ccccc1 | -2% | 16µM* | i | 2% | -4% | 0%
COc1ccc(F)c(CN2CCCC(CO)(Cc3cccc(Cl)c3)C2)c1 (stereo unspecified) | 16% | i | i | 6% | -4% | -4%
CCN1CCN(c2cc(C)c3cc(NC(=S)NCc4cccs4)ccc3n2)CC1 | 7.3µM* | i | i | ? | -1% | -24%
COc1ccc(C2Nc3ccc(NC(=O)CO)cc3C(=O)N2Cc2cccc(Cl)c2)cc1COc1ccc(NC(C)=O)cc1 (stereo unspecified) | . | . | . | . | . | -12%
c1ccc(Sc2ncnc3ccccc23)cc1 | ? | i | i | -2% | -1% | 17%
O=S(=O)(c1ccc(Cl)cc1)c1nc(-c2cccs2)oc1SCc1ccc(F)cc1 | . | ? | i | . | . | -16%
CCc1nnc(N2CCN(c3ncnc4c3oc3ccccc34)CC2)s1 | ? | i | i | -5% | -5% | 2%
c1ccc(CNc2nc3ccccc3n2CCN2CCOCC2)nc1 | 23µM* | i | i | ? | -6% | -3%
CCc1cn(C2CC(O)C(CO)O2)c(=O)[nH]c1=O (stereo unspecified) | 25% | i | 4.6µM* | -8% | 2% | 9%
CC(C)c1ccc(S(=O)(=O)NCc2nc3cccnc3n2Cc2ccc(F)cc2)cc1 | . | . | . | . | . | -3%
CCN(CC)CCNC(=O)c1ccc(NC(=O)c2ccccc2-c2ccc(C(F)(F)F)cc2)cc1 | 21µM* | i | i | ? | -4% | 11%
COc1cccc(C2=CC(c3cccs3)n3nnnc3N2)c1 (stereo unspecified) | 4.1µM* | ? | 5.2µM* | 5.8µM* | -9% | -13%
CCCCC(=O)Nc1ccc(OCc2cc(=O)n3ccc(C)cc3n2)cc1 | . | i | i | . | . | 13%

Source: PubChem BioAssay (National Center for Advancing Translational Sciences (NCATS))
